Results taken from PubChem BioAssay (NCATS).
Inconclusive results are not listed. A call without a number means that no potency is given here. Active and inactive are the calls of the source. Calls follow the shape of the dose curve; as a rule, active = well fitted inhibition curve with a large enough effect; inconclusive = small, poorly fitted or top-dose-only effect; inactive = flat fitted curve, though single readings scatter. *1 amine or outer side, *2 acyl side, *3 side chain or, on linkers, in order; H or OH if unused. Where a SMILES comes first, the peptide text is derived from it. Bridges are numbered along the chain shown (N, C = ends). [ ]: non-standard residue; d: D form. The star is where a group is joined. ξ: configuration not given here. X10 = NC1=NCCC(C(N[*:1])C(=O)[*:2])N1; ΔAla(3-NHCONH2) = NC(=O)NC=C(N)C(=O)O; ξβ3hOrn = NCCCC(N)CC(=O)*; Dap = NC[CH](N)C(=O)O

These compounds were tested against Glutathione peroxidase 1 (Homo sapiens) (UniProt P07203) (assay: Primary qHTS Assay for Inhibitors of Recombinant Selenoprotein Glutathione Peroxidase 1 (GPX1) (AID 1845191)). Settings: recombinant GPX1, GR-coupled NADPH fluorescence, 15 min; series mostly up to 48.8 µM.
Sequence of Glutathione peroxidase 1 (Homo sapiens) (P07203 whole entry, looked up): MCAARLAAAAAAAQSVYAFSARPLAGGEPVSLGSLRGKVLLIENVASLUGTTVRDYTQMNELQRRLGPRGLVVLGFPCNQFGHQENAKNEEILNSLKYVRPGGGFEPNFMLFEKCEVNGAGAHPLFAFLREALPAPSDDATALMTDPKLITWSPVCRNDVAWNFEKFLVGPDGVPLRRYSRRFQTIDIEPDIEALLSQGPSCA
Outline: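 10 nM GPX1 + cpd, 30 min RT; start w/ 1 mM GSH, 0.5 mM cumene hydroperoxide, 0.5 mM NADPH, 100 nM GR, 0.01% BSA; buffer 50 mM Tris-HCl pH 7.5, 2 mM EDTA, 150 mM NaCl; Fl 340/450, 0 & 15 min.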
Also: nearly all actives have a fitted effect of over 65% in size.

| SMILES | Potency | outcome |
| --- | --- | --- |
| N#C/C(=C1/SC[C@@H](c2ccc(Cl)cc2Cl)S1)n1ccnc1 | inactive |  |
| CN1C(CSCC(F)(F)F)Nc2cc(Cl)c(S(N)(=O)=O)cc2S1(=O)=O (stereo not given) | inactive |  |
| CCCCCC[C@@H](CCC)C(=O)O | inactive |  |
| O=C(OCC(COC(=O)c1cccnc1)(COC(=O)c1cccnc1)COC(=O)c1cccnc1)c1cccnc1 | inactive |  |
| CCCCCOc1ccccc1/C(=C\SC)n1ccnc1 | inactive |  |
| CC(C(O)c1ccccc1)N(C)CCOC(c1ccccc1)c1ccccc1 (stereo not given) | inactive |  |
| NCCCC(N)CC(=O)NCC1NC(=O)C(CO)NC(=O)C(N)CNC(=O)C(C2CCN=C(N)N2)NC(=O)C(=CNC(N)=O)NC1=O (stereo not drawn) (H-[Dap]S[Dap](ξβ3hOrn)[ΔAla(3-NHCONH2)][X10]; lactam 1-C; configuration not given here) |  | inactive [at 0.4 µM] |

The compounds below were run against Phospholipid hydroperoxide glutathione peroxidase GPX4 (Homo sapiens) (UniProt P36969) (assay: Primary qHTS Assay for Inhibitors of Recombinant Selenoprotein Glutathione Peroxidase 4 (GPX4) (AID 1845192)). Settings: recombinant GPX4, GR-coupled NADPH fluorescence, 15 min; series mostly up to 50 µM.
Sequence of Phospholipid hydroperoxide glutathione peroxidase GPX4 (Homo sapiens) (P36969 whole entry, looked up): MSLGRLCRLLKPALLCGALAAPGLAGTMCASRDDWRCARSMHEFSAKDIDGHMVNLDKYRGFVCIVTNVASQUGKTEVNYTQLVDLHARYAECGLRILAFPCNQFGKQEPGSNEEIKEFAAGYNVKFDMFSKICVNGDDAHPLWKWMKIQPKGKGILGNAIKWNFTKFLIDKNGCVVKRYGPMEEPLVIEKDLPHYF
Outline: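 NADPH consumption, followed by fluorescence at 340/450 nm between 0 and 15 min, reports GPX4 activity via coupled glutathione reductase (100 nM). Enzyme 200 nM was pre-exposed to compound 30 min; 0.5 mM cumene hydroperoxide and 1 mM GSH served as substrates.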

| SMILES | Potency | activity change, negative = inhibition |
| --- | --- | --- |
| CC(C)(C)C(O)/C=C/c1ccc2c(c1)OCO2 (stereo not given) | inactive |  |
| CC(C)NCCCC1(C(N)=O)c2ccccc2-c2ccccc21 | inactive |  |
| Cc1ccc(/C=N/n2c(-c3ccccc3)csc2=S)cc1 | inactive |  |
| CC(=O)N[C@@H](CCC(N)=O)C(=O)O | inactive |  |
| CCOC(=O)c1cc(=O)c2c(OCC(COc3cccc4oc(C(=O)OCC)cc(=O)c34)OC(=O)[C@@H](N)CCCCN)cccc2o1 | inactive |  |
| CCn1ccc(NS(=O)(=O)c2ccc(N)cc2)nc1=O | inactive |  |
| O=C(O)[C@H](O)[C@@H](O)[C@H](O[C@@H]1O[C@H](CO)[C@H](O)[C@H](O)[C@H]1O)[C@H](O)CO | inactive |  |
| CC(=O)OCC(=O)[C@@]1(O)CCC2C3CCC4=CC(=O)CC[C@]4(C)C3[C@@H](O)C[C@@]21C (stereo not given in full) | inactive |  |
| O=C(CS(=O)Cc1ccco1)NC/C=C\COc1cc(CN2CCCCC2)ccn1 (stereo not given) | inactive |  |
| CC(=O)[C@@]1(O)CC[C@H]2[C@@H]3C[C@H](C)C4=CC(=O)CC[C@]4(C)[C@H]3CC[C@@]21C | inactive |  |
| CN1C(=O)CC(C)(c2ccccc2)C1=O (stereo not given) | inactive |  |
| N#Cc1cc(NC(=O)C(=O)O)c(Cl)c(NC(=O)C(=O)O)c1 | inactive |  |
| CCO[C@H](Cc1ccc(OCCc2ccc(OS(C)(=O)=O)cc2)cc1)C(=O)O | inactive |  |
| CCOC(=O)c1ccc(NC(=O)CN2CCCCC2)cc1 | inactive |  |
| Cc1ccccc1N1CCN(CCc2nnc3n2CCCC3)CC1 | inactive |  |
| CC(C)(C)NCC(O)COc1ccccc1OCC1CCCO1 (stereo not given) | inactive |  |
| CC(=O)Oc1ccc(C2(c3ccc(OC(C)=O)cc3)Oc3ccccc3NC2=O)cc1 | inactive |  |
| Brc1ccc([C@H]2CN3CCSC3=N2)cc1 | inactive |  |
| O=C(O)[C@@H](O)[C@H](O)[C@H](O)[C@@H](O)C(=O)O | inactive |  |

| SMILES | Potency | activity change, negative = inhibition |
| --- | --- | --- |
| C/C(=C1\CCOC(=O)S1)N(C=O)Cc1cnc(C)nc1N | inactive |  |
| CC(C)(C)CC(=O)OCC(=O)[C@@]1(O)CC[C@H]2[C@@H]3CCC4=CC(=O)C=C[C@]4(C)[C@H]3[C@@H](O)C[C@@]21C | inactive |  |
| CCN(CC)CC(=O)Nc1c(C)cccc1C(=O)OC | inactive |  |
| O=[N+]([O-])c1cncn1CCN1CCOCC1 | inactive |  |
| O=C1[C@@H]2[C@H]3CC[C@H](C3)[C@@H]2C(=O)N1CCCCN1CCN(c2ncccn2)CC1 | inactive |  |
| N#C/C(=C1/SC[C@@H](c2ccc(Cl)cc2Cl)S1)n1ccnc1 | inactive |  |
| CC(C)Cc1ccc(C(C)C(=O)OCc2ccccn2)cc1 (stereo not given) | inactive |  |
| CCCC(=O)OCOC(=O)C1=C(C)NC(C)=C(C(=O)OC)C1c1cccc(Cl)c1Cl (stereo not given) | inactive |  |
| O=C(O)C(=O)Nc1cccc(-c2nn[nH]n2)c1 | inactive |  |
| CN1C(CSCC(F)(F)F)Nc2cc(Cl)c(S(N)(=O)=O)cc2S1(=O)=O (stereo not given) | inactive |  |
| CCCCCC[C@@H](CCC)C(=O)O | inactive |  |
| CC(=O)Nc1c(I)c(NC(C)=O)c(I)c(C(=O)O)c1I | inactive |  |
| O=C(OCC(COC(=O)c1cccnc1)(COC(=O)c1cccnc1)COC(=O)c1cccnc1)c1cccnc1 | inactive |  |
| CCC1=C[C@@H]2CN(C1)Cc1c([nH]c3ccccc13)[C@@](C(=O)OC)(c1cc3c(cc1OC)N(C)[C@H]1[C@@](O)(C(=O)OC)[C@H](OC(C)=O)[C@]4(CC)C=CCN5CC[C@]31[C@@H]54)C2 | inactive |  |
| CCCCCOc1ccccc1/C(=C\SC)n1ccnc1 | inactive |  |
| O=C(Nc1ccc(Cl)cc1)Nc1ccc(Cl)c(Cl)c1 | inactive |  |
| CC(C(O)c1ccccc1)N(C)CCOC(c1ccccc1)c1ccccc1 (stereo not given) | inactive |  |
| C/C(=N\O)[C@@H](C)NCC(C)(C)CN[C@H](C)/C(C)=N/O | inactive |  |
| NCCCC(N)CC(=O)NCC1NC(=O)C(CO)NC(=O)C(N)CNC(=O)C(C2CCN=C(N)N2)NC(=O)C(=CNC(N)=O)NC1=O (stereo not drawn) (H-[Dap]S[Dap](ξβ3hOrn)[ΔAla(3-NHCONH2)][X10]; lactam 1-C; configuration not given here) |  | 3.67% [at 0.409 µM] (inactive) |
